Assay outcomes as filed in PubChem BioAssay.
RE007 growth inh: less growth of the S. pombe RE007 Vpr strain; S. pombe RE007 Vpr strain, BacTiter-Glo ATP luminescence, 24 h; Potency, µM (top dose mostly 92.2 µM), inactives show at the top dose activity change, negative = less growth, actives largely listed as inhibitors; 360,000 tested, 0.21% active; AID 651644; active = well fitted falling curve with a large enough effect; inconclusive = small, poorly fitted or top-dose-only effect; inactive = no such curve, though single readings can be large or run the other way; note: % is set by controls: 0 for no effect and ±100 for the full control effect; nearly all actives have a fitted effect of over 50% in size
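Fission yeast strain RE007, carrying one chromosomally integrated HIV-1 vpr copy, was seeded at OD 0.01 in PMG+AL medium with 23 nL pinned compound. After 24 h at 30 °C and 99% humidity, viability was read by BacTiter-Glo luminescence.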
SARS PLpro yeast: SARS-CoV PLP inhibition in yeast; S. cerevisiae expressing SARS-CoV PLpro, growth rescue; Potency, µM (highest dose often 32.9 µM), for the others: top-dose activity, positive = growth rescue, actives largely listed as activators; 330,000 tested, 0.19% active; AID 485353; calls by dose curve; note: 0% is about no effect; nearly all actives have a fitted effect of over 55% in size
LmPK inh: blocks Leishmania mexicana pyruvate kinase activity. Q27686. purified LmPK, Kinase-Glo ATP luminescence, 1 h. Potency, µM (titrated, usually from 57.5 µM), inactives show at the highest dose activity change, negative = inhibition, hits mostly inhibitors. 290,000 tested, 0.37% active. AID 1721; note: % is set by controls: 0 for no effect and ±100 for the full control effect
Target sequence (Q27686 whole entry, looked up): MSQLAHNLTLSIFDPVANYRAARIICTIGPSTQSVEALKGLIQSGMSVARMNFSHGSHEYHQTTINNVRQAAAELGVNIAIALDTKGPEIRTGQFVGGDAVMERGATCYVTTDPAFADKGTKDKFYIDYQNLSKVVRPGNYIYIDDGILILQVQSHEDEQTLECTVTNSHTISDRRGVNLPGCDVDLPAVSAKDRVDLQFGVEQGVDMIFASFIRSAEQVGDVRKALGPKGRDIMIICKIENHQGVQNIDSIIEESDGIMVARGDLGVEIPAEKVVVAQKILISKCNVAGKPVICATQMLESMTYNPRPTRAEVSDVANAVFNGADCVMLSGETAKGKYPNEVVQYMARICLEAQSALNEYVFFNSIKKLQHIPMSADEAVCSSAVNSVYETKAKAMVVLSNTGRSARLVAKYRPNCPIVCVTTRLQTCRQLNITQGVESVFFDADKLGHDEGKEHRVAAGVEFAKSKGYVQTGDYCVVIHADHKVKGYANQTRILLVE
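0.1 nM LmPK, 0.5 mM PEP, 0.1 mM ADP; 50 mM imidazole pH 7.2, 7 mM MgCl2, 50 mM KCl; 1 h RT. Kinase-Glo luminescence readout, normalized to no-enzyme (full inhibition) and uninhibited wells.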
Tb PYK inh: inhibitors of Trypanosoma brucei pyruvate kinase | Q57TT1 | TbPYK enzyme, Kinase-Glo Plus ATP luminescence, 45 min | Potency, µM (titrated, usually from 76.8 µM), inactives show at the top dose activity, negative = inhibition, actives largely listed as inhibitors | 410,000 tested, 0.12% active; note: % is set by controls: 0 for no effect and ±100 for the full control effect; nearly all actives have a fitted effect of over 50% in size
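TbPYK + substrate in 50 mM TEA pH 7.2, 100 mM KCl, 10 mM MgCl2, 0.05% BSA, 0.01% Tween-20; cpd pinned; ADP 130 uM final; 45 min RT; Kinase-Glo Plus 10 min; luminescence endpoint.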
NS1 inh: inhibitors of influenza NS1 protein function. 270,000 tested, 0.4% active. Potency, µM (series often up to 46.1 µM), for the others: top-dose activity, positive = more growth; calls by dose curve; note: actives are rising curves; nearly all actives have a fitted effect of over 50% in size
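A cell-based growth assay was used: compounds that relieve NS1-induced slow growth of budding yeast raise OD600. Assay medium was yeast nitrogen base with ammonium sulphate and -URA supplement, pH 6.0, with 2% galactose.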
Sm TGR block: inhibitors of Schistosoma mansoni thioredoxin glutathione reductase | Q962Y6 | purified TGR, DTNB reduction, TNB absorbance 405 nm | Potency, µM (highest dose often 114 µM), for the others: top-dose activity change, negative = inhibition, hits mostly inhibitors | 360,000 tested, 3% active | AID 485364; note: % is set by controls: 0 for no effect and ±100 for the full control effect; nearly all actives have a fitted effect of over 60% in size
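First, TGR (20 nM dispensed) and NADPH were mixed with compound. Second, a 15 min room-temperature incubation followed. Third, further NADPH and then DTNB were added to start the reaction. Finally, TNB absorbance was monitored kinetically.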
* = called active by the depositor; ? = inconclusive; . = no result given; [ ] = dose if it differs, or a comment. Hits are enriched below; roughly 3.3% of the tested compounds scored in any of these assays. Unless noted, calls come from the whole dose curve; as a rule, active = well fitted curve in the direction sought with a large enough effect; inconclusive = small, poorly fitted or top-dose-only effect, or another doubt; inactive = no such curve, though single readings can be large; an effect the other way counts as inactive or inconclusive. Potency is the fitted concentration of half-maximal effect.

SMILES	RE007 growth inh	SARS PLpro yeast	LmPK inh	Tb PYK inh	NS1 inh	Sm TGR block
Cc1ccc(OCC(=O)Nc2ccc(S(=O)(=O)Nc3onc(C)c3C)cc2)cc1	-7%	1%	1%	-3%	-56%	89µM*
Cc1ccc(CCNC(=O)CCN2N=C(c3ccc(C)cc3)CCC2=O)cc1	.	.	.	0%	.	0%
Cc1ccc(/C=C2/C(=O)NC(=O)N(Cc3ccc(F)cc3)C2=O)o1	.	-5%	3%	.	3%	20µM*
Cc1ccc(-c2cc(C(=O)NCCCn3ccnc3)c3cc(Br)ccc3n2)o1	-8%	2%	-24%	?	-31%	1.6µM*
CC(=O)Oc1cccc(N2C(=O)c3cccc4c([N+](=O)[O-])ccc(c34)C2=O)c1	4%	-1%	-8%	9%	-6%	1%
CCOc1cc(/C=N/Nc2nn3cnnc3c3ccccc23)ccc1O	-7%	-1%	16µM*	0%	5%	-1%
Cc1ccccc1-c1noc(-c2ccc(N3CCC(C)CC3)c([N+](=O)[O-])c2)n1	.	.	.	-4%	.	-4%
CCOC(=O)C1/C(=N\O)CC(C)(O)C(C(=O)OCC)C1c1ccc(N(C)C)cc1 (stereo unspecified)	-7%	-3%	0%	-13%	4%	35µM*
O=C(Nc1ccc(C(=O)N2CCC(N3CCOCC3)CC2)cc1)c1ccc(Br)o1	59%	-1%	.	-3%	.	32µM*
Cc1cccc(N2C(=O)CC(N3CCN(C(=O)c4ccccc4)CC3)C2=O)c1 (stereo unspecified)	-14%	-21%	-1%	-1%	-10%	?
CC(OC(=O)COc1ccccc1)C(=O)NC1CCCC1 (stereo unspecified)	0%	0%	.	-7%	.	22µM*
CCCC(=O)OCCNc1cc(SCc2ccco2)c2nonc2c1[N+](=O)[O-]	0%	6%	-2%	?	-5%	14µM*
CCCN(Cc1cccs1)C(=O)Nc1ccc(Br)c(C)c1	.	.	.	-3%	.	-13%
CCOC(=O)N1CCN(c2ncc3c(n2)CC(c2ccc(OC)c(OC)c2)CC3=O)CC1 (stereo unspecified)	.	.	.	-4%	.	4.5µM*
O=C(NC(=S)NNS(=O)(=O)c1ccccc1)c1ccccc1[N+](=O)[O-]	-7%	5%	8%	-10%	-5%	28µM*
C=C1C(=O)O[C@@H]2C[C@@H](C)[C@@H]3C=CC(=O)[C@@]3(C)[C@@H](OC(=O)CC(=O)O[C@H]3[C@@H]4C(=C)C(=O)O[C@@H]4C[C@@H](C)[C@@H]4C=CC(=O)[C@]43C)[C@H]12	1%	-2%	-1%	-13%	5%	1.1µM*
O=C(O)c1cccc(N2C(=O)/C(=C/c3ccc(SCc4ccc(Cl)cc4)o3)SC2=S)c1	-18%	1%	3%	?	.	13µM*
CCCCC(c1nnnn1CS(=O)(=O)c1ccc(C)cc1)N1CCN(c2ccccc2)CC1 (stereo unspecified)	-3%	-14%	1%	5%	7.1µM*	56%
CN1CCCC(C(=O)c2ccc(Cl)cc2)C1 (stereo unspecified)	-7%	0%	3%	-1%	2%	35µM*
Oc1ccc(/C=N/Nc2nn3cnnc3c3ccccc23)cc1	-23%	-3%	14µM*	0%	-2%	-4%
N#Cc1ccc(-c2cccs2)nc1SCc1ccc(Cl)cc1Cl	.	.	.	0%	.	4%
O=c1c2ccc(F)cc2sn1-c1ccccc1	-70%	.	.	10µM*	.	.
C/C=C\C=C/C(=O)Nc1cccc(C2=NOC3(C2)C[C@@H](C(N)=O)N(C(=O)/C=C/C=C\C)C3)c1 (stereo partly specified)	16%	0%	1%	?	-8%	?
COc1cccc(CNS(=O)(=O)c2ccc(S(=O)(=O)N3CCCC3)cc2)c1	18%	0%	?	-3%	4%	45µM*
COC(=O)C1(Cc2cc(-c3ccc(Cl)cc3)no2)CCN(C(=O)OC(C)(C)C)CC1	14%	-20%	-9%	5%	-67%	15%
SMILES	RE007 growth inh	SARS PLpro yeast	LmPK inh	Tb PYK inh	NS1 inh	Sm TGR block
Cc1cc(N2CCN(c3ccccc3)CC2)nc(-c2ccccc2)n1	-25%	-15%	3%	-3%	-61%	4%
CC(=NCc1ccco1)c1c(O)n(-c2ccc(Cl)cc2)c(=O)[nH]c1=O	0%	0%	2%	4%	-7%	85%
Cc1nc2ccc(N=NN(C)C)cc2[nH]1	19%	0%	?	?	3%	20µM*
Cc1nn(C(C)c2n[nH]c(=S)n2-c2ccc(F)cc2)c(C)c1[N+](=O)[O-] (stereo unspecified)	4%	13%	7%	?	-5%	-20%
Nc1nc(-c2cccnc2)cc(-c2cc(-c3cccnc3)nc(N)n2)n1	.	.	.	.	-3%	.
COc1ccc(C)cc1NS(=O)(=O)c1ccc2c3c(cccc13)C(=O)N2	.	.	.	-13%	.	3%
CC(C)c1cc(C(=O)NCc2ccco2)no1	-2%	-13%	3%	-10%	?	50µM*
COc1ccc(N2C(=O)CC(Sc3nc(C)c4c(n3)CCCC4)C2=O)cc1 (stereo unspecified)	-1%	-10%	1%	-5%	6%	0%
CCN(C(=O)CSc1nc2ccccc2n1CC(=O)NCc1ccc(OC)cc1)c1ccccc1	.	.	.	1%	.	0%
O=C(Nc1ccc2oc(-c3cccnc3)nc2c1)c1ccc(-c2ccccc2)o1	.	.	.	2%	.	35µM*
CCOC(=O)N1CCN(Cc2nc3cc(NC(=O)C(C)C)ccc3n2C(C)C)CC1	.	.	.	-5%	.	1%
COC(=O)c1cccc(-n2sc3ccccc3c2=O)c1	?	-8%	.	6.3µM*	.	?
C=C1C(=O)OC2C1CCC(C)C1C=CC(=O)C12C (stereo unspecified)	28%	.	.	2%	.	.
COC(=O)c1c(C)[nH]c(/C=N/Nc2ccccc2)c1C	37%	1%	2%	0%	1%	?
O=C(CSc1ccc(-c2ccco2)nn1)NCc1ccccc1	-12%	11%	-2%	4%	10%	35µM*
CCC(=O)OC1(C)C(=O)C=C2C=C(c3ccsc3)OC=C2C1=O (stereo unspecified)	11%	1%	-6%	-8%	10%	32µM*
Nc1c(C(=O)Nc2ccc([As](=O)(O)O)cc2)cnc2nnnn12	.	.	.	.	-5%	.
CN(C)c1ccc(C(c2nnnn2C(C)(C)C)N2CCN(C(=O)c3ccco3)CC2)cc1 (stereo unspecified)	-6%	1%	-6%	-27%	0%	16µM*
O=C(NCc1ccccc1Cl)C1CCN(S(=O)(=O)Cc2ccccc2)CC1	.	.	.	2%	.	1%
O=c1oc(CCO)cc2ccccc12	-3%	-2%	.	-5%	.	.
